This is an account of results in PubChem BioAssay (NCI).

Holding throughout (assay): NCI-60 one-dose screen, 48 h (100 = growth as untreated, 0 = no growth, -100 = all killed)
What all share (conditions): 10 µM unless noted

Test [1] deals with T-47D breast.
Test [2] concerns MDA-MB-435 melanoma.
Test [3] has as its system MCF7 breast.
For test [4], the system named is HCT-116 colon.
The test system of test [5] is HCC-2998 colon.
Test [6] deals with KM12 colon.
The subject of test [7] is SW-620 colon.
Test [8] deals with BT-549 breast.

About 83,000 compounds went through this panel and 20% of them were active in at least one assay; those are over-represented in the sample as a whole.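 In brief: 96-well plates, 48 h treatment, single concentration, percent growth endpoint.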 Unmarked numbers belong to inactive results. Calls of active or inactive are those of the source. How the source made its calls: active means growth percent below 10; inactive means the rest.

Take `COc1ccc(-c2c(C#N)cnc(N)c2-c2nc3cc(C)c(C)cc3[nH]2)cc1`: the growth is 71.7% in test [1]; -5.12% (active) in test [2]; 50.9% in test [3]; 20.7% in test [4]; 1.45% (active) in test [5]; 17.2% in test [6].
On to `Oc1ccc(O)c(-[n+]2ccccc2)c1`, for which the growth in test [1] was 110%; in test [2], 109%; in test [7] it was 96.9%; in test [3] it was 102%; in test [4], 93.3%; in test [5], 102%. Also, the growth in test [6] was 107%.
On to `C=C1C(=O)O[C@H]2[C@H]1CC/C(COC(=O)c1ccccc1)=C\CC[C@@]1(C)O[C@@H]21`, for which the growth was -13.7% (active) in test [8]; -3.73% (active) in test [2]; -55.4% (active) in test [7]; -30.7% (active) in test [3]; -86.6% (active) in test [4]; 83.9% in test [5]. For the same molecule, the growth in test [6] is 65.6%.
Turning to `Cc1ccc2c(c1)Nc1ccc(C)cc1C2(C)C`, the growth in test [1] was 80.6%; in test [2] it was 98.3%; in test [7], 103%; in test [3] it was 86.9%; in test [4], 89.3%; in test [5] it was 104%. For the same molecule, in test [6], the growth was 110%.
For `O=C(C[n+]1ccccc1Cl)c1ccc2c(c1)CCCC2`, the growth is 79.6% in test [1]; 92.1% in test [2]; 82.8% in test [7]; 95.8% in test [3]; 80.3% in test [4]; 103% in test [5]. Besides, in test [6], the growth was 82.2%.
On to `O=C(O)c1ccccc1C(=O)c1ccc(I)cc1`, for which the growth was 83.1% in test [1]; 107% in test [2]; 97.4% in test [7]; 92.1% in test [3]; 99.9% in test [4]; 102% in test [5]. For the same molecule, the growth in test [6] was 106%.
For `O=C(C[n+]1cccc(Br)c1)c1ccc2c(c1)CCCC2`, the growth was 91.6% in test [1]; 100% in test [2]; 103% in test [7]; 90.4% in test [3]; 88.2% in test [4]; 103% in test [5]. In addition, the growth in test [6] is 108%.
As for `N#CC(C#N)=C(C#N)c1c[nH]c2ccccc12`, the growth in test [1] was 60.8%; in test [2] it was 95.6%; in test [7] it was 62.4%; in test [3], 74.7%; in test [4] it was 85.4%; in test [5], 106%. Further, the growth in test [6] was 102%.
As for `C=C1C(=O)O[C@H]2[C@H]1CC/C(COC(=O)c1cc(OC)c(OC)c(OC)c1)=C\CC[C@@]1(C)O[C@@H]21`, the growth is -42% (active) in test [8]; -53% (active) in test [2]; -49.5% (active) in test [7]; -16.5% (active) in test [3]; -84.8% (active) in test [4]; 41.2% in test [5]. Also, the growth in test [6] was 54.5%.
On to `O=C(c1ccccc1)[C@H]1[C@@H]2CCCN2[C@]2(C(=O)Nc3ccc(F)cc32)[C@]12C(=O)Nc1ccccc12`, for which the growth in test [8] was 91.6%; in test [2], 92%; in test [7], 97.8%; in test [3] it was 82.5%; in test [4], 76.5%; in test [5] it was 101%. In test [6], the growth is 94.1%.
With `COc1cc(C(=O)C[n+]2ccccc2)ccc1OC(C)=O`, the growth in test [8] is 94.5%; in test [2] it was 99.8%; in test [7], 96.9%; in test [3] it was 95.6%; in test [4] it was 87.6%; in test [5], 105%. Further, in test [6], the growth was 102%.
For the molecule `Oc1ccccc1/C=N/c1ccccn1`, the growth in test [2] was 122%; in test [7], 107%; in test [3] it was 97.7%; in test [4], 103%; in test [5], -94.1% (active); in test [6] it was 113%.
Take `OCc1cnccc1NC12CC3CC(CC(C3)C1)C2`: the growth in test [8] is 110%; in test [2] it was 105%; in test [7], 103%; in test [3], 101%; in test [4] it was 99.6%; in test [5], 105%. For the same molecule, in test [6], the growth was 103%.
For `CC(Cl)(CCl)CS(=O)(=O)c1ccc(Cl)cc1` (centres undefined), the growth in test [8] was 105%; in test [2], 108%; in test [7], 103%; in test [3], 99.8%; in test [4] it was 103%; in test [5], 104%. In addition, the growth in test [6] was 108%.
Turning to `O=C(Nc1ccc(-n2ccc3c(NC(=O)c4ccccc4)nccc32)cc1)c1cccc(C(F)(F)F)c1`, the growth in test [8] was 29%; in test [2], 11%; in test [3], 24.3%; in test [4], 12.8%; in test [5], 44.2%; in test [6], 20.4%.
Regarding `CN1CCN(Cn2nc(-c3cc(F)c(Cl)cc3Cl)n(/N=C/c3ccc(N(C)C)cc3)c2=S)CC1`, the growth in test [8] was 67.1%; in test [2] it was -7.65% (active); in test [7], 70.5%; in test [3] it was 112%; in test [4], 82.1%; in test [5], 98%. The growth in test [6] was 88.8%.
With `CN(C)CCCOc1c(Br)cc(/C=C/C(=O)N(C)CCc2cc(Br)c(OCCCN(C)C)c(Br)c2)cc1Br`, the growth in test [8] was 76.5%; in test [2], 19.8%; in test [3], 32.5%; in test [4] it was 12.1%; in test [5] it was 73%; in test [6], 47.7%.
Regarding `COc1cc(NC(=O)C#Cc2ccccc2)c(OC)cc1Cl`, the growth in test [8] was 51.3%; in test [2], 59.3%; in test [7] it was 23.9%; in test [3], 22.6%; in test [4], 21.9%; in test [5], 90.9%. In test [6], the growth is 49.7%.
In the case of `Cc1ccc2[nH]c3nc4cccnc4c(C)c3c2c1`, the growth was 68.6% in test [8]; 108% in test [2]; 91.6% in test [7]; 1.4% (active) in test [3]; 91.9% in test [4]; 92.7% in test [5]. Further, the growth in test [6] is 72.8%.
Take `COc1ccc2c(c1)nnn1c3ncccc3c(N=O)c21`: the growth is -11.7% (active) in test [8]; -5.59% (active) in test [2]; -80.3% (active) in test [7]; -58.7% (active) in test [3]; -86% (active) in test [4]; 12.6% in test [5]. Further, the growth in test [6] was 5.81% (active).
Consider `Nc1nccc2c1ccn2-c1ccc(NC(=O)c2ccc(N3CCOCC3)c(C(F)(F)F)c2)cc1`, for which the growth in test [8] is 26.5%; in test [2] it was -8.07% (active); in test [7] it was -32.8% (active); in test [3] it was -18.2% (active); in test [4] it was 4.53% (active); in test [5], 39.1%. The growth in test [6] was -41.4% (active).
For the molecule `CCn1cc(/C=C2\Oc3cc(OCC#N)ccc3C2=O)c2cc(OC)ccc21`, the growth in test [8] was 52.6%; in test [2] it was -20.7% (active); in test [7], 28%; in test [3], 20.6%; in test [4], 12.4%; in test [5], 55.6%. Also, the growth in test [6] was 23.6%.
For `Cc1c(F)cccc1NC(=O)c1sc2nc3c(cc2c1N)CCCCC3`, the growth is 73.6% in test [8]; 9.59% (active) in test [2]; 25% in test [7]; 14.8% in test [3]; 49.8% in test [4]; 75.8% in test [5]. In addition, the growth in test [6] was 34.8%.
In the case of `O=C(O)c1cccc(S(=O)(=O)c2ccccc2)c1`, the growth was 107% in test [8]; 94.2% in test [2]; 98.5% in test [7]; 90.4% in test [3]; 109% in test [4]; 104% in test [5]. In test [6], the growth is 97.4%.
With `C=C1C(=O)O[C@H]2[C@H]1CC/C(COC(=O)c1ccc3ccccc3c1)=C\CC[C@@]1(C)O[C@@H]21`, the growth in test [8] was -55.2% (active); in test [2] it was -73.8% (active); in test [7], -37.9% (active); in test [3], -36.1% (active); in test [4], -90.6% (active); in test [5], 42%. The growth in test [6] was 32.8%.
On to `O=C(Cn1c2ccccc2c2ccncc21)N/N=C\c1ccc2ccccc2c1`, for which the growth in test [8] is 52.5%; in test [2] it was 24.5%; in test [7] it was 26.4%; in test [3], 11.7%; in test [4], -41.7% (active); in test [5] it was 74.5%. For the same molecule, the growth in test [6] is 36%.
`CC(=O)Nc1ccc([I+]c2ccc([N+](=O)[O-])cc2)cc1`: the growth in test [2] was 109%; in test [7], 95.1%; in test [3], 94.8%; in test [4], 81%; in test [5] it was 106%; in test [6] it was 104%.
